Consider 24 sequences from the supplement of paper PMC10338343.

± gives the standard deviation.

For the assay, the system named is MILI (PIWIL2) piRISC loaded with L1MC piRNA (26 nt). As to the kind of experiment: pre-steady-state target cleavage rate (min^-1); guide: L1MC piRNA 5'p-UAACUAAAUACUAUGCAAGCUGUAGG; MIWI and MILI are mouse PIWI proteins and EfPiwi is from a freshwater sponge; tags in brackets are library labels; higher = faster piRNA-guided slicing of the target. The following applies: auxiliary factor: 500 nM mouse GTSF1. A digest of the protocol:
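In Cleave-'n-Seq, a transcribed, DNA-blocked target RNA library (0.1 nM) was combined with 1 nM active affinity-purified piRISC bearing one synthetic guide, with or without 500 nM GTSF1 partner protein. Reactions ran in HEPES–potassium acetate buffer at 33 °C for 0–8 or 0–960 min. Uncleaved targets were sequenced and normalised to depth and to weakly complementary targets, three trials were pooled, and k3 was capped at 0.0001 min^-1. The pre-steady-state cleavage rate was obtained by fitting a burst-and-steady-state model.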
For the sequence UCCUGGAACACCUUGCAUAGUAUUUACUUA, the “pre-steady-state target cleavage rate” value turned out to be 0.0546 ± 0.018.
Under UCCUGGAACAGCUUGCAUAGAUAUUAGUAA stands 0.0101 ± 0.0057; under UCCUGGAUGUCGAUCAUAGUAUUUAGUUA, 0.017 ± 0.006; under UCCUGGAUCAGCUUGCAUAGAUUUUAGAAA, 0.00651 ± 0.0043.
On to UCCUGGAACAGCUUGCAUACUAUAUAGUUA, for which the “pre-steady-state target cleavage rate” value turned out to be 0.0332 ± 0.0099.
UCCUGCUACACGUUGCAUAGUAUUUAGAAA: the “pre-steady-state target cleavage rate” value was found to be 0.0396 ± 0.013.
Consider UCCUGGAACUCGUUGCAUAGUAUUUACAAA, for which the “pre-steady-state target cleavage rate” value turned out to be 0.0537 ± 0.013.
For the sequence UCCUGGAUGUGCUAGCAUAGUAUUUACUUA, the “pre-steady-state target cleavage rate” value amounted to 0.0865 ± 0.019.
Next, UCCUGGAUGUGCAAGCAUAGUAUUUAGUAA: 0.0583 ± 0.013; UCCUGGUACAGCUUGGUAAGUAUUUAGAAA: 0.0185 ± 0.0092; UCCUGGUACACCUUGCAUAGUAUUUACUUA: 0.108 ± 0.041.
Under UCCUGGAACAGCUUCGAUAGUAUUUAGAAA stands 0.0923 ± 0.021; under UCCUGGAUCAGCUUGCAAAGUAUUUAGAAA, 0.0827 ± 0.015; under UCCUGGAUCAGCUUGCAUAGUAAAUACAAA, 0.0497 ± 0.016.
Next, UCCUGGUACAGCUUGCAUAGUAUAAAGAAA: 0.0207 ± 0.0082; UCCUCCUACAGCUUGCAAUCUAUUUAGAAA: 0.0218 ± 0.007.
UCCUGGAACAGCUUGCAAAGAAUUUAGUUA: the “pre-steady-state target cleavage rate” value came out at 0.102 ± 0.037.
Take UCCUCCUACAGCUUGGUUAGUAUUUACAAA: the “pre-steady-state target cleavage rate” value amounted to 0.0445 ± 0.012.
Under UCCUGGAUGUGCUUGCAAAGUAUUUAGAUA stands 0.0284 ± 0.008.
In the case of UCCUGGAUGUGCAACCAUAGUAUUUAGUAA, the “pre-steady-state target cleavage rate” value was found to be 0.00554 ± 0.0027.
Under UCCUGGAUCUCGUUGCAUAGUAUUUUCAAA stands 0.0482 ± 0.013; under UCCUGGAUGAGCUUGCAUUGUAUUUACUUA, 0.031 ± 0.012.
For UCCUGGUACAGCAUGCAUAGUAUUUACAAA, the “pre-steady-state target cleavage rate” value was determined as 0.127 ± 0.033.
Under UCCUGGAUGAGCUUGCAUAGUAUAAUGUAA stands 0.00667 ± 0.0048.
